This is a sample that favours compounds with a hit; in the whole collection about 6.6% have one here.
RGS4 inhibitor: inhibitors of human regulator of G protein signaling 4 | actives 0.039% (n = 390,000) | Transcreener GDP fluorescence polarization, RGS4-accelerated GTP hydrolysis | Potency, µM (doses to about 114 µM), without a hit: at the highest dose activity change, negative = inhibition, actives largely listed as inhibitors | AID 504845 | P49798; further: on the % scale 0 is the no-effect control and ±100 the full control effect; nearly all actives have a fitted effect of over 75% in size
Target sequence (P49798 whole entry, looked up): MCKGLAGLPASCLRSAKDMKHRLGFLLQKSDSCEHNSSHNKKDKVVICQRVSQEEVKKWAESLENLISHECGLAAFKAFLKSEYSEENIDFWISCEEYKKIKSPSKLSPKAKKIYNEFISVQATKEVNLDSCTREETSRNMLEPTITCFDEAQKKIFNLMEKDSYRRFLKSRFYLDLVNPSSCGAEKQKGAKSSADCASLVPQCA
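MLSMR compounds (23 nl, pin-transferred) preincubated 10 min at room temperature with a 500nM (2x) first reagent, then RGS4 at 900nM (2x) plus Transcreener GDP mix added; fluorescence polarization (620/688 nm) read before and after 90 min at 30 °C.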
KB-3-1 tox: kills parental KB-3-1 adenocarcinoma cells | actives 1.4% (n = 400,000) | Potency, µM (doses to about 46.1 µM), hits mostly cytotoxic | KB-3-1 viability, CellTiter-Glo ATP luminescence, 72 h | AID 1347075; further: on the % scale 0 is the no-effect control and ±100 the full control effect; nearly all actives have a fitted effect of over 60% in size
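Using CellTiter-Glo luminescence, growth of non-resistant KB-3-1 adenocarcinoma cells is assessed 72 h after pin-tool compound addition at 37 °C. Normalized responses across the concentration series yield fitted curves.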
KB-V1 cytotox: KB-V1 MDR subline cytotoxicity | KB-V1 MDR cells viability, CellTiter-Glo, 72 h | actives 3.4% (n = 400,000) | Potency, µM (titrated, usually from 46.1 µM), usual class: cytotoxic | AID 1347076; further: on the % scale 0 is the no-effect control and ±100 the full control effect; nearly all actives have a fitted effect of over 60% in size
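Potencies derive from concentration-effect curves fitted to normalized luminescence (CellTiter-Glo) of KB-V1 cells treated for 72 h at 37 degrees C in phenol-red-free DMEM containing 10% FBS.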
MCF10A rereplic: induces DNA re-replication in MCF 10a normal breast cells; MCF 10A DNA re-replication, Hoechst nuclear intensity, 48 h; Potency, µM (top dose mostly 46.1 µM), without a hit: at the highest dose activity, positive = re-replication, actives largely listed as activators; actives 2.9% (n = 350,000); further: % of control where 0% means no effect; nearly all actives have a fitted effect of over 50% in size
TSG101-PTAP inh: blocks PTAP/TSG101 interaction to inhibit HIV-1 budding; Q99816; Fluorescence polarization, FITC-PTAP peptide / Tsg101 binding; Potency, µM (doses to about 115 µM), for inactives: at the highest dose activity change, negative = inhibition, hits mostly inhibitors; 340,000 tested, under 10 active; AID 493005; active means well fitted inhibition curve with a large enough effect in the main read-out, with a control signal flat, not every such curve was filed as active; inconclusive means small, poorly fitted or top-dose-only effect, or effect the other way, or a change in a side signal; inactive means no such curve, though single readings can be large or run the other way; further: % of control where 0% means no effect
Target sequence (Q99816 whole entry, looked up): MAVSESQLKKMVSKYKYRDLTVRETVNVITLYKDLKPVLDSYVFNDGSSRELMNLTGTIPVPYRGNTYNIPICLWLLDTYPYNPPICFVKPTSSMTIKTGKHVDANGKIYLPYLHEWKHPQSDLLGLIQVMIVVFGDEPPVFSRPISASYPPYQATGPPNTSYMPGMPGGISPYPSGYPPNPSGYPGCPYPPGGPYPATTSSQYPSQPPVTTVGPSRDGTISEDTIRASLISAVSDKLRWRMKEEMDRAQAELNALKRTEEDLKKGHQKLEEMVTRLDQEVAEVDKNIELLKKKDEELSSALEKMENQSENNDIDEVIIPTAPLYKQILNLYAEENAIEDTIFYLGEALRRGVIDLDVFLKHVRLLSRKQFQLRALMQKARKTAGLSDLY
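FP read-out: FITC-PTAP peptide, 50 nM final, binding Tsg101 binding domain, 10 uM final; 20 min, r.t.; 10 mM HEPES pH 7.5, 0.15 M NaCl, 0.01% Tween 20, 3 mM EDTA, 0.1 mM TCEP.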
SW480 rereplic: induces DNA re-replication in SW480 colon adenocarcinoma cells | SW480 DNA re-replication, Hoechst DNA content imaging, 48 h | Potency, µM (titrated, usually from 46.1 µM), without a hit: at the highest dose re-replication activation, most hits filed as activators | actives 1.8% (n = 340,000) | AID 624297; further: % of control where 0% means no effect; nearly all actives have a fitted effect of over 55% in size
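SW480 cells exposed to compounds for 48 hr at 37 C, 5% CO2, then Hoechst-stained 40 min. Nuclear DNA content imaged by fluorescence scanning (405 nm excitation, 500-530 nm emission); re-replication scored as increased high-intensity nuclei.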
Active calls of the source: *; i = inactive; ? = inconclusive; · = no result given; [ ] = dose if it differs, or a comment. Unless noted, the call rests on the fitted dose curve; in most records, active means well fitted curve in the direction sought with a large enough effect; inconclusive means small, poorly fitted or top-dose-only effect, or another doubt; inactive means no such curve, though single readings can be large; an effect the other way counts as inactive or inconclusive. Potency means the concentration at half of the fitted maximal effect.

SMILES	RGS4 inhibitor	KB-3-1 tox	KB-V1 cytotox	MCF10A rereplic	TSG101-PTAP inh	SW480 rereplic
CN1CCN(c2oc(-c3cccs3)nc2S(=O)(=O)c2ccccc2)CC1	0.2%	i	13µM*	-6.5%	-1.1%	0.0%
Cc1ccc(NC(=O)CN(C)C(=O)Cc2c[nH]c3ccccc23)cc1	-24.2%	i	18.4µM*	10.8%	-4.9%	-7.3%
O=C(Oc1c(Cl)cc(Cl)c2cccnc12)c1cccs1	-18.3%	?	?	6.51µM*	-6.2%	?
Cc1ccc(-c2cc3c(N4CCN(c5cc(C)ccc5C)CC4)nccn3n2)cc1	?	?	i	·	·	·
CC(C)(C)c1ccc(C(=O)NCC2CCCN2S(=O)(=O)c2ccccc2)cc1 (configuration not stated)	-8.9%	?	?	?	5.6%	?
COc1cccc(C2CC(c3cccs3)=NN2C(=O)CSc2nc3ccccc3s2)c1OC (configuration not stated)	-9.4%	?	11.6µM*	?	-0.9%	?
COc1ccc(-c2cc(C(F)(F)F)nc(SCCC(=O)Nc3ccc(NC(C)=O)cc3)n2)cc1	1.0%	i	i	·	·	·
COc1ccccc1NC(=O)Cn1nc(C(F)(F)F)c2c1CCCC2	-7.4%	i	20.6µM*	1.9%	-5.1%	0.9%
COc1ccc(N2CC(NC(=O)C(=O)c3c[nH]c4ccccc34)CC2=O)cc1 (configuration not stated)	-6.7%	·	·	·	·	·
COc1ccc(C2NCCc3c2[nH]c2ccccc32)cc1CN1CCc2cc(OC)c(OC)cc2C1C (configuration not stated)	-8.8%[11.4 µM]	i	i	?	0.1%	?
O=C(Nc1ncccc1O)c1ccc(S(=O)(=O)Nc2ccccc2)cc1	4.2%	10.3µM*	9.2µM*	18.8%	0.8%	-648.4%
COc1ccccc1N1CCN(C(=O)c2ccc(Cl)c(S(=O)(=O)NCc3ccco3)c2)CC1	14.5%	7.08µM*	12.6µM*	?	0.7%	?
COc1ccccc1NC(=O)c1sc2nc(C)cc(C)c2c1N	-26.2%	i	i	21.2%	-1.7%	-1.0%
Cc1cc2[nH]c3ccccc3c2c(C)n1	3.6%	?	16.4µM*	?	-1.4%	8.7%
O=CN1CCN(C(=O)c2cc3cc(Cl)ccc3[nH]2)CC1	-30.2%	i	i	?	-0.7%	5.17µM*
O=C(Nc1ccc(Cl)cn1)c1cccc2ccccc12	-2.4%	?	?	?	-3.5%	?
CCN(CC)S(=O)(=O)c1ccc(C(=O)N2CC(=O)Nc3ccc(F)cc3C2c2ccccc2)cc1 (configuration not stated)	-22.0%	i	i	·	·	·
Cc1ccc(C2=NN(S(C)(=O)=O)C(c3cccs3)C2)cc1 (configuration not stated)	-18.9%	i	?	-4.6%	-1.0%	3.2%
Cc1ccc(-c2nc(NC(=O)CSc3nc(C)nc4sc5c(c34)CCCC5)ns2)cc1	-12.1%	·	·	·	·	·
CC(OC(=O)Cc1c[nH]c2ccccc12)C(=O)Nc1ccc(S(N)(=O)=O)cc1 (configuration not stated)	-8.7%	i	i	0.2%	-0.5%	-2.4%
O=C(COC(=O)C12CC3CC(CC(Br)(C3)C1)C2)NCc1ccco1	23.4%	?	i	·	·	·
Cc1ccc(CNc2ccc(-c3nc(C(C)C)no3)cc2[N+](=O)[O-])cc1	5.1%	i	i	·	·	·
COc1cc(C2c3c(oc4ccccc4c3=O)C(=O)N2Cc2ccco2)ccc1O (configuration not stated)	-13.7%	i	i	-9.2%	-7.0%	17.1%
COc1ccc(-c2nc3ccc(NS(=O)(=O)c4ccc(C)cc4)cc3o2)cc1	4.2%	i	i	·	·	·
Cc1ccc(S(=O)(=O)NCl)cc1	·	·	·	3.6%	·	8.2%
SMILES	RGS4 inhibitor	KB-3-1 tox	KB-V1 cytotox	MCF10A rereplic	TSG101-PTAP inh	SW480 rereplic
COc1ccc(CN2CCN(C(=O)CC(C)C)CC2)cc1Br	0.0%	?	i	0.7%	-1.8%	1.4%
CCn1nnc(NC(=O)COc2cc(C)ccc2C(C)C)n1	6.1%	i	14.6µM*	4.2%	-11.7%	-4.2%
COc1ccc(/C=C/C(=O)NCc2c(C)nn(C)c2C)cc1COc1ccc(Br)cc1	-17.5%	i	i	3.66µM*	-1.1%	?
CCOCN(C(=O)Cn1c(COC)nc2ccccc21)c1c(C)cccc1CC	16.7%	i	i	0.2%	-6.3%	-12.4%
COc1cc(C2CC(=O)Nc3cc4c(cc32)OCO4)cc(OC)c1O (configuration not stated)	0.5%	?	i	·	·	·
CN1C(=O)c2ccccc2Sc2ccc(NC(=O)COc3ccc(Cl)cc3)cc21	-7.6%	?	8.2µM*	·	·	·
COc1cc(-c2nc(C(N)=O)c3c(n2)n(-c2cccc(C)c2)c(=O)n3C)cc(OC)c1OC	-10.9%	i	i	·	·	·
CCN(CC)C(=O)c1ccc(S(=O)(=O)N2CCC(c3nc4ccccc4s3)CC2)cc1	2.0%	20.6µM*	7.31µM*	?	-2.4%	-0.4%
COc1ccc(-c2csc3ncnc(Cl)c23)cc1	7.0%	i	i	-2.2%	-2.2%	?
Cc1cccc(CSc2nc(-c3cccc(C)c3)nc3c2Cc2c(CO)cnc(C)c2O3)c1	3.9%	i	i	·	·	·
CC(Oc1cccc(Cl)c1)C(=O)Nc1ccc(S(=O)(=O)N(C)C2CCN(C)CC2)cc1 (configuration not stated)	-18.8%	i	23.1µM*	?	-2.7%	12.9%
